From PubChem BioAssay AID1220 (Sanford-Burnham Center for Chemical Genomics, 2008) come the findings set out here.

The campaign covered roughly 190,000 compounds. About 1,300 (0.68%) were called active. The entries come from a sample that favours actives as a whole. Values without a mark were called inactive. Cut-off read from the data, not from the text of the source: active = inhibition above about 50%; inactive = the rest.

For orientation: inhibition means the relative decrease from the control value, in per cent.

For the assay, the target named is Mannose-6-phosphate isomerase (Homo sapiens) (UniProt P34949). Put plainly: human PMI inhibitors, high substrate, primary screen, biochemical, fluorescence intensity, high mannose 6-phosphate (AID 1220). To be noted: recombinant PMI enzyme, coupled fluorescence intensity; at 20 µM; hits give high values.
Chain of Mannose-6-phosphate isomerase (Homo sapiens) (P34949 whole entry, looked up): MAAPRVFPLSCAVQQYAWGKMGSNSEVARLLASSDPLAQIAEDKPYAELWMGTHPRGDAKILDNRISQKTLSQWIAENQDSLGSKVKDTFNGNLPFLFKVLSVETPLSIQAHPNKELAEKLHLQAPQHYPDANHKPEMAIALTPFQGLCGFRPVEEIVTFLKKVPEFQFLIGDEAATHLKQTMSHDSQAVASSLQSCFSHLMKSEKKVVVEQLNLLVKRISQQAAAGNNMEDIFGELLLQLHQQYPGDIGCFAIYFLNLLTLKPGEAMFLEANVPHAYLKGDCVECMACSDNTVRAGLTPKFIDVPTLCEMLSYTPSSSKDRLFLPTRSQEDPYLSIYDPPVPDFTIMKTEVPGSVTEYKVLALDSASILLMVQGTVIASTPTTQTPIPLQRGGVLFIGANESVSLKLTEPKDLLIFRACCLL
For `Cc1ccccc1CN(C)CC(=O)Nc1c(C)cccc1C(C)C`, the inhibition was 0.5%.

For the compound `CCC(C)(C(=O)NC1CCCCC1)N(Cc1cccs1)C(=O)c1ccccn1` (stereo not given), the inhibition was -2%.

`Brc1ccc(/C=N/Nc2ccccn2)cc1`: the inhibition was -7.7%. The figure for `Cc1cccc(N2CCN(C(=S)c3ccc(-c4ccccc4[N+](=O)[O-])o3)CC2)c1` is 57.3% (active). With `C#CC(CC)(CC)NC(=O)Nc1ccccc1C(=O)OC`, the inhibition was 64.6% (active). With `Cc1nnc(N/N=C/c2ccccc2O)n1N` the figure was 52.5% (active); with `COc1ccc(/C=N/NS(=O)(=O)c2ccccc2)cc1OC(=O)c1ccc(C)cc1`, 6.9%; with `O=C(N/N=C/c1cc(Br)c(Br)o1)C(O)c1ccccc1` (stereo not given), 5.2%.

`c1ccc(COc2ccc(OCCN3CCCC3)cc2)cc1`: the inhibition was 16.3%.

`c1ccc(OCCCc2nc(-c3cccnc3)no2)cc1`: the inhibition was -2.4%. With `COc1ccc(-n2ccnc2SCC(=O)NCc2ccco2)c(OC)c1` the figure was 5.5%; with `O=[N+]([O-])c1ccc2c(c1)ncn2-c1ccccc1`, -7.7%; with `CSc1ccc(C#N)cc1NC(=O)c1ccccc1C`, -2.5%. As for `CN1CCS/C1=C\C=C1/SC(=S)N(CC(=O)O)C1=O`, the inhibition is 19.8%. On to `CCOc1cc(N2CCOCC2)c(OCC)cc1NC1=NCCCCC1`, for which the inhibition is 50.1% (active). With `CC(C)OC(=O)c1cc2ccccc2[nH]1` the figure was 7.4%; with `Cc1ccc(NC(=S)N2CCN(S(=O)(=O)c3c(F)cccc3F)CC2)cc1C`, 11.5%. The figure for `Cc1ccc2[nH]c(=O)c(-c3nc4c(C)cccn4c3NCc3ccco3)cc2c1` is 55.2% (active); for `Cc1ccc2nc(C)c(C)nc2c1N` it is 23.4%. Consider `Cc1ccc(OCC(O)CN2CCN(CC(O)COC(C)C)CC2)c(C(C)(C)C)c1` (stereo not given), for which the inhibition was -2.3%. The figure for `c1ccc(Nc2ccc3c4c(cccc24)CC3)cc1` is 17.7%; for `O=c1[nH]c2cc3c(cc2cc1C(c1nnnn1C1CCCC1)N1CCCc2ccccc21)OCCO3` (stereo not given) it is 27.2%. In the case of `O=C(CSc1cccc2cccc(Cl)c12)NC1=NCCS1`, the inhibition was 51.9% (active). The figure for `COC(=O)c1c(O)c2c([nH]c1=O)CCCC2` is -0.6%. On to `c1ccc(-c2cc3nccc(-c4ccccn4)n3n2)cc1`, for which the inhibition was 61.5% (active). With `CC(=O)Nc1ccc(N(C(=O)CNC(=O)c2ccco2)C(C(=O)NCc2ccco2)c2ccccc2F)cc1` (stereo not given) the figure was 60.4% (active). The figure for `O=C(CCS(=O)(=O)Cc1ccc(Cl)cc1)NCCCN1CCOCC1` is 4.1%; for `O=C(CSc1nc2ccccc2c(=O)n1-c1ccccc1)N1CCc2ccccc2C1` it is 8%.

In the case of `CCOc1cc(/C=N/NC(=O)COc2ccc(Cl)cc2)ccc1OS(=O)(=O)c1ccccc1`, the inhibition is -94.4%. With `Cc1nn(-c2ccccc2)c2[nH]c(=O)c(CNCCN3CCOCC3)cc12`, the inhibition is 4.3%. The figure for `CCC(O)(C#CCN1CCCCC1)CC` is -6.1%; for `Oc1ccc(N=Cc2ccc(-c3cccs3)s2)cc1` it is 55.3% (active). Take `COCCCNC(=S)Nc1ccc(C)cc1[N+](=O)[O-]`: the inhibition is 5.7%. The figure for `CCCn1nc(C(=O)NCc2ccccn2)c2ccccc2c1=O` is -1.4%. The figure for `CN1/C(=C/c2cc[n+](C)c3ccccc23)C=Cc2ccccc21` is 58% (active). The figure for `COc1cc([C@@H]2C[C@H]3CN(c4ccccc4)C(=O)[C@]34CCCN24)cc(OC)c1OC` is 3.7%; for `CN(C)c1ccc(C=Nc2ccc(N(C)C)cc2)cc1` it is 59.2% (active). Regarding `COc1ccccc1-c1coc2cc(OC(=O)/C=C/c3ccccc3)ccc2c1=O`, the inhibition was 57.1% (active). The figure for `c1cc2c3c(cccc3c1)C(N1CCCCC1)=N2` is 58.7% (active); for `CN(C)c1ccc(Cl)cc1N` it is 53.2% (active); for `CCOc1ccc(NC(=O)CSc2n[nH]c(=O)n2-c2ccccc2)cc1` it is 6.5%. With `COc1cc(/C(C)=N/Nc2ccc(C(=O)O)cc2)cc(OC)c1OC` the figure was -109%; with `O=C(CCCCCn1c(=S)[nH]c2ccccc2c1=O)NCc1ccc2c(c1)OCO2`, -9.7%; with `CCOc1ccc(S(=O)(=O)N(CC(=O)NC2CCCCC2C)Cc2ccco2)cc1` (stereo not given), 3.3%. The figure for `O=C(CCn1c(=O)sc2ccccc21)Nc1nccs1` is 4.8%; for `Oc1c(CN2CCCCC2)cc(COCc2ccccc2)c2cccnc12` it is 23.4%; for `COc1nsnc1N1CCOCC1` it is -11.2%.

For `COc1ccc(N/C=C/C(=O)C(F)(F)F)cc1`, the inhibition was 14.6%. The figure for `O=C(Nc1ccc2oc(Cc3ccc(Cl)cc3)nc2c1)c1cccnc1` is 7.7%; for `COc1ccc(S(=O)(=O)NCCCCNS(=O)(=O)c2ccc(OC)cc2)cc1` it is 1.1%. In the case of `CCOc1ccc2[nH]c(=S)[nH]c2c1`, the inhibition was 20.7%. With `COc1ccc(CNC(=O)CSc2nnc3c(Cl)cc(C(F)(F)F)cn23)cc1OC`, the inhibition is 12.9%. In the case of `CCN(Cc1ccccc1)C(=O)CSc1nc(C)cc(C)c1C#N`, the inhibition was 5.3%. In the case of `Cc1noc(C)c1S(=O)(=O)N1CCCC(C(=O)Nc2ccc(Cl)cn2)C1` (stereo not given), the inhibition was -3%. `COc1cccc(CN2CCNC(=O)C2CC(=O)NCc2cn3ccccc3n2)c1OC` (stereo not given): the inhibition is 7.8%. The figure for `COc1ccc(C(=O)NC(C)c2nnc(SCC(=O)Nc3nc4ccccc4s3)n2C)cc1` (stereo not given) is 4.8%; for `Nc1ncc(Br)cc1N=Cc1ccccc1` it is 24.6%. The figure for `Cc1ccc2cn[nH]c2c1N` is 58.3% (active); for `Cc1csc(=Nc2cccnc2)n1Cc1ccco1` it is 2.8%. On to `COc1ccc(NC(=O)c2ccco2)cc1NC(=O)c1ccco1`, for which the inhibition was 4.5%.

As for `COc1ccc(N=Cc2cc(Cc3ccccc3Cl)cc([N+](=O)[O-])c2O)cc1OC`, the inhibition was 54.9% (active).

As to `O=[N+]([O-])c1cc(CN2CCCC2)c2cccnc2c1O`, the inhibition is 44.4%. The figure for `CC(NC(=O)CSCc1ccccc1Br)c1ccccc1` (stereo not given) is 4.4%; for `C[n+]1ccc(/C=C/c2ccccc2O)c2ccccc21` it is 12.7%. With `O=S(=O)(NC1CC2CCC1C2)c1ccc2c(c1)OCCO2` (stereo not given), the inhibition is 3.1%. As for `Cc1ccccc1C(=O)Nc1ccc2c(C#N)c3nc4ccccc4nc3n2c1`, the inhibition was 6.1%.

As to `CCCNC(=O)Cc1c(O)c2ccccc2[nH]c1=O`, the inhibition is 6.5%.

For `COc1ccc(OCC(=O)Nc2ccc3c(c2)nc2n3CCSC2)cc1`, the inhibition is 7.8%. The figure for `O=c1[nH]c2cc([N+](=O)[O-])c(NCCO)c([N+](=O)[O-])c2[nH]1` is 3.7%; for `O=[N+]([O-])c1ccccc1S(=O)(=O)N1CCN(Cc2cc3c(cc2O)OCO3)CC1` it is 59.2% (active). With `O=C(COC(=O)c1ccccc1[N+](=O)[O-])c1ccc(C2CCCCC2)cc1` the figure was -0.8%. Consider `Cc1ccc(NC2=C(NCCO)C(=O)c3ccccc3C2=O)cc1`, for which the inhibition was 47.8%.

For `Cc1cccc(N2CSC3=C(C#N)C(c4ccc(C)o4)CC(=O)N3C2)c1` (stereo not given), the inhibition is -1.2%. For `Cc1ccc(C)n1-c1ccncc1`, the inhibition was 3.1%. The figure for `CC(=O)OCCN(C)c1cc(SC(C)C)c2nonc2c1[N+](=O)[O-]` is 24.4%. The figure for `COc1ccc(C2CC(c3ccc(OC)cc3)n3nc(NC(=O)c4ccco4)nc3N2)cc1` (stereo not given) is 3.4%; for `COc1cccc2c1OCC(C(=O)OCc1cccnc1)=C2` it is 3.9%. As for `COCc1cc(C)nc(N/N=C/c2ccc(-c3ccc(Cl)cc3[N+](=O)[O-])o2)c1C#N`, the inhibition was 55.9% (active). As to `COCc1cc(C)nc(N/N=C/c2ccc(-c3cc(C(=O)O)ccc3Cl)o2)c1C#N`, the inhibition was -8.6%.

On to `COCc1cc(C)nc(N/N=C/c2ccc(-c3ccc(C(=O)O)c(Cl)c3)o2)c1C#N`, for which the inhibition was -2.9%. Regarding `O=C1CCc2cc(S(=O)(=O)NC(C(=O)N3CCN(c4ccccn4)CC3)c3ccccc3)ccc2N1` (stereo not given), the inhibition is -3.8%. The figure for `CNCC/C=C1/c2ccccc2CSc2ccccc21` is 14.2%. With `CCOc1ccc(NC(=O)NCC2CCN(c3ccc(OC)cc3)C2)cc1` (stereo not given) the figure was 22.5%; with `COc1ccc(NC(=O)NCc2ccncc2)c(OC)c1`, 3.6%. Consider `COc1ccc(N2CCC(CNC(=O)Nc3ccc(Cl)cc3)C2)cc1` (stereo not given), for which the inhibition was 46.2%. With `COc1ccc(N2CCC(CNC(=O)Nc3ccc(OC)cc3OC)C2)cc1` (stereo not given) the figure was 55.7% (active); with `COc1ccc(N2CCC(CNC(=O)Nc3ccc(C)c(C)c3)C2)cc1` (stereo not given), 52.6% (active); with `CCNC(=O)Nc1ccc(OC)cc1OC`, -3.8%. Consider `CCSc1nnc(NC(=O)C(C)(C)C)s1`, for which the inhibition was 2%. The figure for `CCO[C@@H]1OC(C(=O)NCc2ccccc2)=C[C@H](C2CC2)[C@H]1CCCO` is -7.4%; for `Cc1nc(N)[nH]c(=O)c1CCC(=O)OCC(C)C` it is -23.1%; for `Nc1c([N+](=O)[O-])c(=O)sc2ccccc12` it is -0.6%. The figure for `Nc1ccc2nc(-c3ccccc3)sc2c1` is 26.8%; for `Nc1ccc2c(c1)sc1ccccc12` it is 55.2% (active); for `Cc1c(C(=O)NCCc2ccc(S(N)(=O)=O)cc2)cccc1[N+](=O)[O-]` it is -0.5%. The figure for `CCCN1C/C(=C/c2cccc([N+](=O)[O-])c2)C(=O)/C(=C/c2cccc([N+](=O)[O-])c2)C1` is -2.8%; for `COc1ccc(N2CSC3=C(C#N)C(c4cccc(OC)c4OC)CC(=O)N3C2)cc1` (stereo not given) it is -24.3%.

With `N#CC1=C2SCN(Cc3ccco3)CN2C(=O)CC1c1cccc2ccccc12` (stereo not given), the inhibition is 68.8% (active). Regarding `N#CC1=C2SCN(Cc3ccco3)CN2C(=O)CC1c1ccccc1F` (stereo not given), the inhibition is 15%. With `COc1ccc2ccccc2c1C1CC(=O)N2CN(Cc3ccco3)CSC2=C1C#N` (stereo not given), the inhibition is 62.9% (active).
